Hits are enriched below; roughly 3% of the tested compounds scored in any of these assays.
TRAIL sens C8 – viability loss with TRAIL in NB7+C8 cells, primary screen, TRAIL sensitizer project, cell-based, ATPlite luminescence. inhibition (viability loss, TRAIL sensitization), % at 10 µM. 360,000 tested, 1% active. AID 624354, 2012;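 active = compounds causing at least 50% loss of cell viability in the single-dose screen, relative to plate controls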
SENP8 block-1 – human SENP8 protease inhibitors, primary screen, biochemical, fluorescence, Nedd8 protein substrate, uHTS. Sentrin-specific protease 8 (Homo sapiens), Q96LD8. recombinant SENP8. inhibition, % at 20 µM. 360,000 tested, 0.64% active. AID 602440, 2012; in the data active = inhibition mostly above about 40%, no sharp cut-off; inactive = mostly below about 27%
Target sequence (Q96LD8 whole entry, looked up): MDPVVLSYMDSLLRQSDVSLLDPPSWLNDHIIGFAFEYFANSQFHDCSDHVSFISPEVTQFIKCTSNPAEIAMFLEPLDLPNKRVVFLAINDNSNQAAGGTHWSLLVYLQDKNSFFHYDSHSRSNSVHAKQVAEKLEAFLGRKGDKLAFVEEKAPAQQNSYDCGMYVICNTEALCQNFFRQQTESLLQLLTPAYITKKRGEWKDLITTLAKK
SENP7 block – SENP7 protease inhibitors, primary screen, biochemical, luminescence, uHTS. recombinant SENP7, Z-RLRGG-aminoluciferin luminescence, 40 min. inhibition, % at 5 µM. 330,000 tested, 1.5% active. AID 434973, 2010;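 active = inhibition above about 50% at the single test dose, limit read from the data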
SENP6 block – SENP6 protease inhibitors, primary screen, biochemical, luminescence, uHTS; Sentrin-specific protease 6 (Homo sapiens), Q9GZR1; inhibition, % at 10 µM; Recombinant SENP6 catalytic domain, aminoluciferin luminescence; 330,000 tested, 1.8% active; AID 2599, 2010;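 active = inhibition above about 50% at the single tested dose, limit read from the data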
SENP8 block-2 – SENP8 protease inhibitors, primary screen, biochemical, luminescence | AID 2540, 2010 | purified SENP8, Z-RLRGG-aminoluciferin cleavage | 330,000 tested, 1.2% active | inhibition, % at 10 µM | Sentrin-specific protease 8 (Homo sapiens), Q96LD8; in the data active = inhibition above about 50%
PPC-1+TRAIL kill – compounds killing PPC-1 cancer cells with TRAIL present, primary screen, TRAIL potentiator project, ATPLite luminescence, uHTS; PPC-1 cells + TRAIL, ATPLite viability luminescence; cell killing (% activity), % at 4 µM or 5 µM; 220,000 tested, 0.41% active;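 active = cell killing above 50% in the first pass at 4 µM, then a duplicate retest at 5 µM averaging 50% or more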
Large screens that a line does not name were inactive.

COCCCC1CCN(C(=O)C2CCC(=O)N(CC3CCCCC3)C2)CC1 (stereo not given)	none (no result: PPC-1+TRAIL kill)
O=C(COC(=O)c1ccc([N+](=O)[O-])o1)NC1CCCC1	SENP8 block-1 40 (no result: PPC-1+TRAIL kill)
O=C(Cc1ccc(Cl)cc1Cl)OCC(=O)N1CCCCC1	none (no result: PPC-1+TRAIL kill)
CCOC(=O)c1cc(S(=O)(=O)Nc2ccc(F)cc2F)cn1C	none (no result: PPC-1+TRAIL kill)
O=C(NCCc1ccccc1F)C1C(=O)Nc2ccccc2C(=O)N1C1CCCCC1 (stereo not given)	none (no result: SENP7 block, SENP6 block, SENP8 block-2, PPC-1+TRAIL kill)
COc1cccc(/C=N/NC(=O)c2ccccc2NC(=O)c2ccco2)c1OC	none
CN(C)c1ccc(NC(=O)CSc2nnc(-c3ccco3)c(-c3ccco3)n2)cc1	SENP8 block-1 46 (no result: PPC-1+TRAIL kill)
Cc1ccc(CNC(=O)CSc2nc3[nH]ncc3c(=O)[nH]2)cc1	none
O=C1CC(c2ccccc2)Cc2nc(N3CCc4ccccc43)ncc21 (stereo not given)	none (no result: PPC-1+TRAIL kill)
Cc1cc(/C=C(\C#N)c2nc3ccccc3[nH]2)c(C)n1C	TRAIL sens C8 78
CCOC(=O)N1CCC(N2C(=O)c3ccc(C(=O)Nc4ccc(OC)c(OC)c4)cc3C2=O)CC1	SENP8 block-1 13 (no result: PPC-1+TRAIL kill)
Cc1cc2ccccc2nc1-c1ccccc1F	none (no result: SENP7 block, SENP6 block, SENP8 block-2, PPC-1+TRAIL kill)
CSc1cccc(NC(=O)COC(=O)C2CCN(S(=O)(=O)c3ccccc3)CC2)c1	none (no result: PPC-1+TRAIL kill)
Cc1cc(=O)n2c(nc3ccccc32)[nH]1	none
CCC(=O)N(C1=C(NC(C)C)C(=O)c2ccccc2C1=O)C(C)C	none
O=[N+]([O-])c1cc(S(=O)(=O)N2CCCCCC2)ccc1Cl	PPC-1+TRAIL kill 56
Cc1ccc(C(=O)OCC(=O)NCCNC(=O)COC(=O)c2ccc(C)s2)s1	none (no result: PPC-1+TRAIL kill)
S=C(Nc1ccc(Cl)c(Cl)c1)NN1CCOCC1	none
COc1cccc(/C=C/C(=O)NNC(=O)c2ccco2)c1OC	TRAIL sens C8 63 (no result: PPC-1+TRAIL kill)
COc1ccc(CS(=O)(=O)/C(Cl)=C(/Cl)C(=O)Nc2ccc(OC)nc2)cc1	TRAIL sens C8 90
N#C/C(=N\Nc1ccc(Cl)cc1)C(=O)c1ccccc1	SENP8 block-1 46
COc1cc2nc(N3CCNCC3)nc(N)c2cc1OC	TRAIL sens C8 53
CC(=O)Oc1oc(-c2ccccc2)nc1C=Nc1ccccc1	none
CCN1/C(=C/c2ccc3ccccc3[n+]2CC)C=Cc2ccccc21	TRAIL sens C8 59, SENP8 block-1 42
CCOC(=O)c1sc2nc3c(SCC(=O)O)cc(C(=O)c4ccccc4O)cn3c(=O)c2c1C	TRAIL sens C8 53
C#CCOCCOCCOCCNc1nc(N2CCN(C(=O)CCCCCCCCCCNC(=O)[C@H](CCCCN)n3cc(C[C@@H](C)CC)nn3)CC2)nc(N2CCN(C(=O)CCCCCCCCCCNC(=O)[C@H](CCCN=C(N)N)n3cc(C[C@@H](C)CC)nn3)CC2)n1	TRAIL sens C8 94 (no result: PPC-1+TRAIL kill)
CCOC(=O)c1sc2nc(-c3ccccc3)ccc2c1N	TRAIL sens C8 77, PPC-1+TRAIL kill 58
COc1ccc(CCN2C(=O)N[C@@H](CCC(=O)O)C2=O)cc1	none (no result: PPC-1+TRAIL kill)
Cc1ccccc1C(=O)c1cccn1CC(=O)NCCCc1ccccc1	none (no result: PPC-1+TRAIL kill)
Nc1nc(N)c(N=Nc2ccccc2)c(=O)[nH]1	TRAIL sens C8 64.2 (no result: SENP7 block, SENP6 block, SENP8 block-2, PPC-1+TRAIL kill)
COc1nn(-c2ccccc2)c(=O)c(Cl)c1Cl	TRAIL sens C8 91 (no result: PPC-1+TRAIL kill)
CCCc1ccc(-c2ccc(/C=C/C(=O)O)cc2)nc1	TRAIL sens C8 85, PPC-1+TRAIL kill 56 (no result: SENP7 block, SENP6 block, SENP8 block-2)
O=C1NNC(c2ccccc2)=N/C1=C\c1ccccc1Cl	SENP8 block-1 117.2 (no result: SENP7 block, SENP6 block, SENP8 block-2)
Cc1nc(NC(=O)c2ccccc2)sc1-c1csc(Nc2ccc(Cl)cc2Cl)n1	SENP7 block 59, SENP6 block 51 (no result: TRAIL sens C8, SENP8 block-1)
c1cncc(-c2nc3ccccc3s2)c1	none
CCOC(=O)N1CCN(c2cc(NCCC(=O)O)c3c4c(onc24)-c2ccccc2C3=O)CC1	SENP8 block-1 88

Bioassay records (PubChem BioAssay)
